Experimental data as given in PubChem BioAssay AID1159580 (chemical genetic matrix, 2015).
The whole screen tested about 5,500 compounds, of which about 2,000 (36%) were called active. Roughly 18% stayed inconclusive and do not appear here. Rule as the data show it: active = normalized growth mostly below about 0.91 (no sharp cut-off); inconclusive = no clear call, values can overlap the other calls; inactive = mostly above about 0.92. This is one part of the list.

Assay: chemical genetic growth profiling, strain panel (AID 1159580);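 also: tested at 20 µM; growth read once vehicle control cultures reached saturation at 30 °C; 1 = growth at the plate median or of vehicle wells; lower values mean less growth of the strain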
Conditions: S. cerevisiae deletion strains, growth OD

Measured: normalized growth

CCCN1CCC[C@@H]2Cc3[nH]ncc3C[C@H]21
inactive: locus YAL013W, strain DEP1, hits give low values 0.989 | locus YAL040C, strain CLN3, hits give low values 1.02 | locus YCL061C, strain MRC1 (second series), hits give low values 1 | locus YDR363W, strain ESC2, hits give low values 1.01 | locus YER002W, strain NOP16, hits give low values 1.01 | locus YMR263W, strain SAP30, hits give low values 0.994 | locus YMR307W, strain GAS1, hits give low values 0.985 | locus YNL128W, strain TEP1, hits give low values 1.02 | locus YNL175C, strain NOP13, hits give low values 1 | locus YNL197C, strain WHI3, hits give low values 1.02 | locus YNL224C, strain SQS1, hits give low values 1.01 | locus YNL322C, strain KRE1, hits give low values 1.01 | locus YOR083W, strain WHI5 (second series), hits give low values 1.02

O=C(Oc1ccc2ccccc2c1C1SCCS1)c1ccc([N+](=O)[O-])o1
inactive: locus YAR019C, strain CDC15, hits give low values 0.952 | locus YBL105C, strain PKC1, hits give low values 0.958 | locus YBR135W, strain CKS1, hits give low values 0.966 | locus YBR136W, strain MEC1, hits give low values 0.957 | locus YBR160W, strain CDC28, hits give low values 0.947 | locus YDL017W, strain CDC7, hits give low values 0.958 | locus YDL028C, strain MPS1, hits give low values 0.942 | locus YDL101C, strain DUN1, hits give low values 0.943 | locus YDL108W, strain KIN28, hits give low values 0.955 | locus YDL132W, strain cdc53, hits give low values 0.973 | locus YDL214C, strain PRR2, hits give low values 0.912 | locus YDR052C, strain DBF4, hits give low values 0.973 | locus YDR054C, strain cdc34, hits give low values 0.97 | locus YDR226W, strain ADK1, hits give low values 0.933 | locus YDR477W, strain SNF1, hits give low values 0.901 | locus YER123W, strain YCK3, hits give low values 0.907 | locus YER133W, strain GLC7, hits give low values 0.953 | locus YFL009W, strain cdc4, hits give low values 0.964 | locus YFL029C, strain CAK1, hits give low values 0.948 | locus YFR003C, strain YPI1, hits give low values 0.957 | locus YFR019W, strain FAB1, hits give low values 0.923 | locus YFR028C, strain CDC14, hits give low values 0.946 | locus YGR040W, strain KSS1, hits give low values 0.919 | locus YGR052W, strain FMP48, hits give low values 0.966 | locus YGR092W, strain DBF2, hits give low values 0.86 | locus YHR079C, strain IRE1, hits give low values 0.89 | locus YHR082C, strain KSP1, hits give low values 0.936 | locus YHR205W, strain SCH9, hits give low values 0.768 | locus YIL147C, strain SLN1, hits give low values 0.93 | locus YJL095W, strain BCK1, hits give low values 0.855 | locus YJL128C, strain PBS2, hits give low values 0.842 | locus YJL157C, strain FAR1, hits give low values 0.92 | locus YJR016C, strain ILV3, hits give low values 0.958 | locus YJR066W, strain TOR1 (second series), hits give low values 0.919 | locus YJR066W, strain TOR1, hits give low values 0.879 | locus YKL048C, strain ELM1, hits give low values 0.925 | locus YKL067W, strain YNK1, hits give low values 0.909 | locus YKL101W, strain HSL1, hits give low values 0.894 | locus YKL193C, strain SDS22, hits give low values 0.952 | locus YKL203C, strain TOR2, hits give low values 1.02 | locus YLR133W, strain CKI1, hits give low values 0.919 | locus YLR403W, strain SFP1, hits give low values 0.919 | locus YML070W, strain DAK1, hits give low values 0.907 | locus YMR001C, strain CDC5, hits give low values 0.94 | locus YMR205C, strain PFK2 (second series), hits give low values 0.938 | locus YMR277W, strain FCP1, hits give low values 0.937 | locus YNL006W, strain LST8, hits give low values 0.955 | locus YNL020C, strain ARK1, hits give low values 0.917 | locus YNL161W, strain CBK1, hits give low values 0.957 | locus YNL183C, strain NPR1, hits give low values 0.951 | locus YNL207W, strain RIO2, hits give low values 0.963 | locus YNL222W, strain SSU72, hits give low values 0.939 | locus YNL307C, strain MCK1 (second series), hits give low values 0.901 | locus YOL078W, strain AVO1, hits give low values 0.962 | locus YOL136C, strain PFK27, hits give low values 0.886 | locus YOR061W, strain CKA2, hits give low values 0.921 | locus YOR119C, strain RIO1, hits give low values 0.973 | locus YOR231W, strain MKK1, hits give low values 0.878 | locus YOR329C, strain SCD5, hits give low values 0.957 | locus YPL031C, strain PHO85, hits give low values 0.917 | locus YPL153C, strain RAD53, hits give low values 0.909 | locus YPL204W, strain HRR25, hits give low values 0.906 | locus YPL209C, strain IPL1, hits give low values 0.964 | locus YPR025C, strain CCL1, hits give low values 0.961 | locus YPR106W, strain ISR1, hits give low values 0.939 | locus YPR111W, strain DBF20, hits give low values 0.913 | strain NNK1, hits give low values 0.941 | strain TSCII, hits give low values 0.954
active: locus YHR030C, strain SLT2, hits give low values 0.698 | locus YLR113W, strain HOG1, hits give low values 0.702 | locus YPL256C, strain CLN2, hits give low values 0.807
